High-throughput results (PubChem)
Compounds with a hit are over-represented: about 6.2% of the library has one in this group of screens.
HT1080NT lethal – qHTS for induction of synthetic lethality in tumor cells producing 2HG: qHTS for the HT-1080-NT fibrosarcoma cell line. HT-1080-NT fibrosarcoma viability, CellTiter-Glo ATP luminescence, 48 h. Potency, µM (highest dose often 46.1 µM), most hits filed as cytotoxic. 360,000 compounds, 1.6% hits;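 further: NT is the 2HG producing partner of a matched IDH1 knockdown line; nearly all actives have a fitted effect of over 55% in size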
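750 cells/well, RPMI + 5% FBS; 2 h settle, compound pin-transfer, 48 h at 37 degrees C. CellTiter-Glo 10 min RT, luminescence. Normalized to DMSO and media-only wells.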
S2 tox – Viability Counterscreen for Primary qHTS for Inhibitors of ATXN expression | S2 cells (HEK-293 line with an ATXN2-luciferase reporter) viability, CellTiter-Fluor protease fluorescence, 24 h | Potency, µM (top dose mostly 56.7 µM), most hits filed as cytotoxic | 400,000 compounds, 0.49% hits | AID 651635, 2014; further: nearly all actives have a fitted effect of over 40% in size
ATXN2 expr inh – Primary qHTS for Inhibitors of ATXN expression. Potency, µM (top dose mostly 57 µM), actives largely listed as inhibitors. 360,000 compounds, 0.72% hits. HEK-293 ATXN2-luciferase reporter, luminescence, 24 h. AID 1745845, 2022; further: nearly all actives have a fitted effect of over 55% in size
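qHTS (up to 57 uM final) was run with 24 h compound exposure of reporter cells at 37 °C. Each well was multiplexed: SteadyGlo luminescence measured ATXN2-luciferase expression after a fluorogenic Gly-Phe-AFC viability readout (25 uM final).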
KB-3-1 cytotox – qHTS assay for MDR1-selective chemotherapeutics: Primary screen using the parental adenocarcinoma cell KB-3-1. 400,000 compounds, 1.4% hits. KB-3-1 viability, CellTiter-Glo ATP luminescence, 72 h. AID 1347075, 2019. Potency, µM (highest dose often 46.1 µM), actives largely listed as cytotoxic; further: nearly all actives have a fitted effect of over 60% in size
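72 h, 37 °C compound treatment of KB-3-1 parental cells; CellTiter-Glo added, 10 min, luminescence read. Data corrected against DMSO-only plates and normalized before curve fitting.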
KB-V1 MDR tox – qHTS assay for MDR1-selective chemotherapeutics: Primary screen using the drug-selected MDR subline cells KB-V1; Potency, µM (highest dose often 46.1 µM), hits mostly cytotoxic; KB-V1 MDR cells viability, CellTiter-Glo, 72 h; 400,000 compounds, 3.4% hits; further: nearly all actives have a fitted effect of over 60% in size
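Cytotoxicity toward P-gp-expressing KB-V1 cells was determined as loss of CellTiter-Glo luminescence after 72 h at 37 degrees C. Compounds were tested in quantitative HTS format across a concentration range, with curves fitted to normalized data.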
HT1080 IDH1KD tx – qHTS for induction of synthetic lethality in tumor cells producing 2HG: qHTS for the HT-1080-IDH1KD cell line. Potency, µM (series often up to 46.1 µM), most hits filed as cytotoxic. 360,000 compounds, 2% hits. HT-1080 IDH1 knockdown viability, ATP luminescence, 48 h
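Assay cells: HT-1080 with IDH1 knockdown, 750 per well, RPMI/5% FBS. Exposure: 48 h at 37 °C following 2 h pre-incubation. Read: CellTiter-Glo luminescence; fitted concentration-response, curve class assigned.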
Numbers stand for hits; [ ] = remark or other dose. The call rests on the fitted dose curve; in most records, active means well fitted curve in the direction sought with a large enough effect; inconclusive means small, poorly fitted or top-dose-only effect, or another doubt; inactive means no such curve, though single readings can be large; an effect the other way counts as inactive or inconclusive.

`Cc1cccc(C(=O)N2CCOc3ccc(CN(C)Cc4cc(C5CC5)n[nH]4)cc3C2)n1` gave S2 tox inactive.
Cc1ccc(NC(=O)c2cc(-c3cccs3)nc3ccccc23)nc1 was read as HT1080NT lethal inconclusive, S2 tox inactive, ATXN2 expr inh inactive, KB-3-1 cytotox inconclusive, KB-V1 MDR tox inconclusive and HT1080 IDH1KD tx 20.6µM.
Screening COc1ccccc1N(C(C)=O)C1=C(Cl)C(=O)c2ccccc2C1=O returned HT1080NT lethal 18.4µM, KB-3-1 cytotox inactive, KB-V1 MDR tox inactive and HT1080 IDH1KD tx 7.31µM.
Screening CCN1CCCC1CNC(=O)c1cnn(-c2nccc(-c3cccs3)n2)c1C1CC1 (configuration not stated) returned S2 tox inactive.
O=C(Nc1cccc(-c2nc3ncccc3o2)c1)c1ccc(-c2cccc(Cl)c2Cl)o1 was read as S2 tox inconclusive, ATXN2 expr inh inconclusive, KB-3-1 cytotox inactive and KB-V1 MDR tox 6.51µM.
For O=C(NCC12CC3CC(CC(C3)C1)C2)c1cc2nc(-c3ccc(Cl)cc3)cc(C(F)(F)F)n2n1 the results were S2 tox inactive, ATXN2 expr inh inactive, KB-3-1 cytotox inactive and KB-V1 MDR tox inactive.
`CCOc1ccccc1CNc1ccc(O)cc1` gave HT1080NT lethal 23µM, S2 tox inconclusive, ATXN2 expr inh inactive[11.3 µM], KB-3-1 cytotox inconclusive, KB-V1 MDR tox inactive and HT1080 IDH1KD tx inconclusive.
`CC1=C(C(=O)Nc2cc(C(=O)N3CCN(c4cccc(C)c4C)CC3)ccc2C)SCCO1` gave HT1080NT lethal inactive, S2 tox inconclusive, ATXN2 expr inh inconclusive, KB-3-1 cytotox inactive, KB-V1 MDR tox inconclusive and HT1080 IDH1KD tx inconclusive.
`CC1=C(C(=O)Nc2ccccc2C)C(c2cccs2)n2nc(SCc3ccccc3)nc2N1` (configuration not stated) gave S2 tox inconclusive, ATXN2 expr inh inconclusive, KB-3-1 cytotox inactive and KB-V1 MDR tox inactive.
For NC(Cc1ccccc1)c1csc(Nc2ccc(C(F)(F)F)cn2)n1 (configuration not stated) the results were HT1080NT lethal inconclusive, S2 tox inactive, ATXN2 expr inh inconclusive, KB-3-1 cytotox inconclusive, KB-V1 MDR tox inconclusive and HT1080 IDH1KD tx inconclusive.
For CCC(=O)OCC(=O)c1c(N)n(Cc2ccccc2)c(=O)n(C)c1=O the results were HT1080NT lethal inactive, S2 tox inactive, ATXN2 expr inh inactive, KB-3-1 cytotox inactive, KB-V1 MDR tox inactive and HT1080 IDH1KD tx inactive.
Screening COc1ccc(CCNC(=O)c2cc3cc(Cl)ccc3nc2N)cc1OC returned HT1080NT lethal inactive, S2 tox inactive, ATXN2 expr inh inactive, KB-3-1 cytotox inactive, KB-V1 MDR tox inactive and HT1080 IDH1KD tx 18µM.
For Cc1cc(C)n(-c2nc(NCCN(C)C)c3c4c(sc3n2)COC(C)(C)C4)n1 the results were HT1080NT lethal 18.4µM, S2 tox inactive, ATXN2 expr inh inconclusive, KB-3-1 cytotox inactive, KB-V1 MDR tox inactive and HT1080 IDH1KD tx inconclusive.
COc1cc(CNCc2c[nH]c3ccccc23)cc(OC)c1 was read as HT1080NT lethal inconclusive, S2 tox inconclusive, ATXN2 expr inh inactive, KB-3-1 cytotox inactive, KB-V1 MDR tox 7.31µM and HT1080 IDH1KD tx inactive.
